# In the supplement of paper PMC10849652:
# About 7,900 targets were measured; listed, in parts, are those with a hit and a random draw of the rest. About 0.6% of all pairs of compound and target were hits.
# Compound: CC(=O)c1cnc2ccc(-c3cc(Cl)c(O)c(Cl)c3)nc2c1N[C@H]1CC[C@H](CN(C)C)CC1
# Test: log2 fold change, soluble protein after heating vs DMSO (PISA); higher = thermal stabilisation; K562 cells, 10 uM, 30 min; active = over 0.2 and 3.5 SD of the protein, either way, in both replicates (recomputed)
# Summary of the method: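 Values are thermal stability changes relative to control samples and are taken from duplicates. They are stated as log2 fold changes. Before quantification by TMTpro 16plex LC-MS/MS with equalised channel sums, K562 cells at 2×10^6 cells/mL were treated with 10 μM compound for 30 min, heated in aliquots for 3 min across 48°C-58°C, pooled, extracted in PBS with 0.5% NP-40 at 4°C, and centrifuged at 21,000xg for 90 min to give the soluble supernatant.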
# Sequence of UniProt Q92538 (Q92538 whole entry, looked up): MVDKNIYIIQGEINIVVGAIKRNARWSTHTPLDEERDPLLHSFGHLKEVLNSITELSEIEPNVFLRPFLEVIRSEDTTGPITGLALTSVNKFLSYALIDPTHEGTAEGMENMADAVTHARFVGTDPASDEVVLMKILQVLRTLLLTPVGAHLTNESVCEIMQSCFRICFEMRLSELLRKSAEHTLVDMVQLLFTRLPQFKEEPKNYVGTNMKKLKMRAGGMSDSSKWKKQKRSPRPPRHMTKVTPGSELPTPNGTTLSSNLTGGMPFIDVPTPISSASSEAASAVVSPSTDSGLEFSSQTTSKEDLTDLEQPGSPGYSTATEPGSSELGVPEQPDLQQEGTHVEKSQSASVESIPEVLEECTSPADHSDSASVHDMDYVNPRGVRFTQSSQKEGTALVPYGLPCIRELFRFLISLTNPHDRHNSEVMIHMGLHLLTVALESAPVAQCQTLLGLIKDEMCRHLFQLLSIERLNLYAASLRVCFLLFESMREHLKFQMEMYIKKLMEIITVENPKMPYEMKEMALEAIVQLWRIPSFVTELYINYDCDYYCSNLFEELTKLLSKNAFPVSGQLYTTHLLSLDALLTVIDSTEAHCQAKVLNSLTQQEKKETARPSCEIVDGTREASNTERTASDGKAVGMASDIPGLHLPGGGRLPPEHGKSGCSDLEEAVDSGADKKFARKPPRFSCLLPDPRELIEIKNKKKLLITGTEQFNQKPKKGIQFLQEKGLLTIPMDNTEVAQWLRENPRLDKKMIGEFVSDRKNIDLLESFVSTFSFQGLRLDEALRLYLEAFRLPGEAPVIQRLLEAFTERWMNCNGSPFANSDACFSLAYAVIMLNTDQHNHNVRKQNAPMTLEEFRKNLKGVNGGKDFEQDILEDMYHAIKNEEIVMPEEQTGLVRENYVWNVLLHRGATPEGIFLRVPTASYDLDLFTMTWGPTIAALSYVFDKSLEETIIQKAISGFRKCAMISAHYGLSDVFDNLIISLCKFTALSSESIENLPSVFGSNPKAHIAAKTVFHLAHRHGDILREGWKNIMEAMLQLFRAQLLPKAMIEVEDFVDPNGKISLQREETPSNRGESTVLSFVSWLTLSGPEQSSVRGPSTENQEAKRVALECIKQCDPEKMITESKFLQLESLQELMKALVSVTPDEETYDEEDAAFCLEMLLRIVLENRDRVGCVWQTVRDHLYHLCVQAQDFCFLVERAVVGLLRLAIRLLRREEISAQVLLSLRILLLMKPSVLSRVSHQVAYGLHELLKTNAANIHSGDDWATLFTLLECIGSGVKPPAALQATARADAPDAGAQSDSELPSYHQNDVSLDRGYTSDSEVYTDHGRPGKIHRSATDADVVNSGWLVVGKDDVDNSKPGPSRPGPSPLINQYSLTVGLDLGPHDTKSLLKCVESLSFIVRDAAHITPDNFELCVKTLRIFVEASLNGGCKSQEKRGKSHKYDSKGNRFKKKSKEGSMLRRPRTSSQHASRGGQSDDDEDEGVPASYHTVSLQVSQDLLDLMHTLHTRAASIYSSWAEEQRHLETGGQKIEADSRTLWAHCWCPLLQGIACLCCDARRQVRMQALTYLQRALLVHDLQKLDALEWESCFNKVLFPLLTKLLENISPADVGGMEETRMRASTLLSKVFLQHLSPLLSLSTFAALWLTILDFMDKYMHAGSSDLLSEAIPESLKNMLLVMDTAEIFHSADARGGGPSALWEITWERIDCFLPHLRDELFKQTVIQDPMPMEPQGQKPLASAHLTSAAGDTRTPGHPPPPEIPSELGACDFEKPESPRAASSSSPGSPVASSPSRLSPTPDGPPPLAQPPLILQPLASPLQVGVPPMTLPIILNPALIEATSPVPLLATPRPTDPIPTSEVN
# Sequence of UniProt Q9UJ14 (Q9UJ14 whole entry, looked up): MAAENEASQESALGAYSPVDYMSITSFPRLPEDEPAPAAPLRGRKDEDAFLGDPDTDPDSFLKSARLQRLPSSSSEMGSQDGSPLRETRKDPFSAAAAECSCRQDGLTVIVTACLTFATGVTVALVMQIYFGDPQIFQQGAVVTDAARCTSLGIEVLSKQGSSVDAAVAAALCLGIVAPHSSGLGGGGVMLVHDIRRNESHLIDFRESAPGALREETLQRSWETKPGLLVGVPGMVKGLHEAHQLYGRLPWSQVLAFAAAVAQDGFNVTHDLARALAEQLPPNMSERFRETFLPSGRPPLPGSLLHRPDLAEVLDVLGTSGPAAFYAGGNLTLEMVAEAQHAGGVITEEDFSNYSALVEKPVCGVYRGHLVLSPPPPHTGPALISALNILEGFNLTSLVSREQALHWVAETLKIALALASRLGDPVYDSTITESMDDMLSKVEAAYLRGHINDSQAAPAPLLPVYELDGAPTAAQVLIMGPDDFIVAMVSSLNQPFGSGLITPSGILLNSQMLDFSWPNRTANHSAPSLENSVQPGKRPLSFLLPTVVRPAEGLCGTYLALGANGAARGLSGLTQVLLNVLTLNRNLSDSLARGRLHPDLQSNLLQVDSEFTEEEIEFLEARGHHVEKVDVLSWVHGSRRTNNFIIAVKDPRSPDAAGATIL
# Sequence of UniProt P02008 (P02008 whole entry, looked up): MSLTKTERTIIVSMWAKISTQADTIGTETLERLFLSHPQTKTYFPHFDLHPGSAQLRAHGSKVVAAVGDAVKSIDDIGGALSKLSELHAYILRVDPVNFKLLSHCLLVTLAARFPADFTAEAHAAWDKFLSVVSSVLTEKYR
# Sequence of UniProt P78417 (P78417 whole entry, looked up): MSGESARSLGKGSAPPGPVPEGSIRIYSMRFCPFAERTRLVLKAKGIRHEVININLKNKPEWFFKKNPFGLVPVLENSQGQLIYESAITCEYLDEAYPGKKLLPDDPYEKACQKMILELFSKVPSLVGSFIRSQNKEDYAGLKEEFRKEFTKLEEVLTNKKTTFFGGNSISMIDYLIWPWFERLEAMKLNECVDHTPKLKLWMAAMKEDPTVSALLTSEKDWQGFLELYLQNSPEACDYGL
# Sequence of UniProt Q9H4A6 (Q9H4A6 whole entry, looked up): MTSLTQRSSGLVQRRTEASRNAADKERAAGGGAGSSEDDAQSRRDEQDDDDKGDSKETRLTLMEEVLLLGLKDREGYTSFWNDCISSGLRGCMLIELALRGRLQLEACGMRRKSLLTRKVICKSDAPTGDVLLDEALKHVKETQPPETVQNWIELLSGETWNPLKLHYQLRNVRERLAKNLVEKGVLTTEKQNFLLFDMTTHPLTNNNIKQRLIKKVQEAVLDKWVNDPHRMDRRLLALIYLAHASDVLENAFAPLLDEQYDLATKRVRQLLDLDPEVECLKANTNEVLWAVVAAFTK
# Sequence of UniProt Q53FT3 (Q53FT3 whole entry, looked up): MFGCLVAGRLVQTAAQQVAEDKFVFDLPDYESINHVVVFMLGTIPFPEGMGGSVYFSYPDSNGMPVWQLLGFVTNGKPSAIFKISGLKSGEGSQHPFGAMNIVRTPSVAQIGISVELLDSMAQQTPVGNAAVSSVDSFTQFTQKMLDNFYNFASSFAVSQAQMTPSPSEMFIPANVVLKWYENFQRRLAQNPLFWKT
# Sequence of UniProt O60725 (O60725 whole entry, looked up): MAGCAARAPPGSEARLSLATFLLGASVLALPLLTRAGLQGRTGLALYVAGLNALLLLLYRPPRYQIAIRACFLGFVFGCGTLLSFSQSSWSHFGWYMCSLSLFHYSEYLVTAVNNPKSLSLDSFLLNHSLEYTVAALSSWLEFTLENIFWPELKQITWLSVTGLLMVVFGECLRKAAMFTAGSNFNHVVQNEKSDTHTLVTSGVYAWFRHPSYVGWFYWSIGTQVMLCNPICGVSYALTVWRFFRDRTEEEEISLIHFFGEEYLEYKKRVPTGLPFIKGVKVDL
# Sequence of UniProt P49448 (P49448 whole entry, looked up): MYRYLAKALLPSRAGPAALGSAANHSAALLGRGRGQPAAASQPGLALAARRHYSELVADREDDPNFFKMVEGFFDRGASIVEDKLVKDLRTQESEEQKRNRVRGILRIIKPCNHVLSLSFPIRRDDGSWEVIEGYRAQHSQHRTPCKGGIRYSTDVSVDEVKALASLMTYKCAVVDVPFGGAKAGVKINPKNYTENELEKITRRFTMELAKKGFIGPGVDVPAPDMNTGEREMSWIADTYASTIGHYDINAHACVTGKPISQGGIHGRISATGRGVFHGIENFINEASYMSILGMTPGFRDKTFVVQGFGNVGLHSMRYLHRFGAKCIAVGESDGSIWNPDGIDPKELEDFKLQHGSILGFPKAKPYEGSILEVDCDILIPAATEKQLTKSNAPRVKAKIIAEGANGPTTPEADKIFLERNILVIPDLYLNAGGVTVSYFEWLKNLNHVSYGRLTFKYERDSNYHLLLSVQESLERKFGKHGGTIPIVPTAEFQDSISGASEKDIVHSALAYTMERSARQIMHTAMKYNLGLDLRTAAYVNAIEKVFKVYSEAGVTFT
# Sequence of UniProt Q00688 (Q00688 whole entry, looked up): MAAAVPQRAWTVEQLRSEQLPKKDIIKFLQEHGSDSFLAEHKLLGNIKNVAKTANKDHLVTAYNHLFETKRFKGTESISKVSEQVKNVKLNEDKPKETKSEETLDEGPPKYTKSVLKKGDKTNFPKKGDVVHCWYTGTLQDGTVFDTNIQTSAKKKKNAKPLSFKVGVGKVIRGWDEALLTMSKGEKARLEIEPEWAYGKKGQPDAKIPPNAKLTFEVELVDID
# Sequence of UniProt P06865 (P06865 whole entry, looked up): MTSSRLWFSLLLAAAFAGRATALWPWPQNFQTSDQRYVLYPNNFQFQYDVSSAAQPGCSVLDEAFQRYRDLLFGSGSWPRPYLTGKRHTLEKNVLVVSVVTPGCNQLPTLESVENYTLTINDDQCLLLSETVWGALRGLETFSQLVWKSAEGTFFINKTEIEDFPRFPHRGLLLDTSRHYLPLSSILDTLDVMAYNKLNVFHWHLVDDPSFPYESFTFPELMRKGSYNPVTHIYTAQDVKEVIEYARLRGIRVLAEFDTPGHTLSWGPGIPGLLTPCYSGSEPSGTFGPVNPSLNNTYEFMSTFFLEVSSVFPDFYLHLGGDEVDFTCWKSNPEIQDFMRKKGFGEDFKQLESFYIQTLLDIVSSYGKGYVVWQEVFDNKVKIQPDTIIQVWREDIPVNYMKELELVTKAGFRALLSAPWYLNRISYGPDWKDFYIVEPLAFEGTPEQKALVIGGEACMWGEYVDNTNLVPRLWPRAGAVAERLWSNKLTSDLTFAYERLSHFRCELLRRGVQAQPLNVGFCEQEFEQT
row,Target,log2 fold change
1,FKBP3 (UniProt Q00688),0.016 (inactive)
2,GPX4 (UniProt P36969),-0.005 (inactive)
3,HEXA (UniProt P06865),0.018 (inactive)
4,HECTD1 (UniProt Q9ULT8),0.001 (inactive)
5,GLUD2 (UniProt P49448),0.113 (inactive)
6,GBF1 (UniProt Q92538),-0.044 (inactive)
7,HIKESHI (UniProt Q53FT3),0.023 (inactive)
8,HBZ (UniProt P02008),-0.005 (inactive)
9,HIP1 (UniProt O00291),-0.07 (inactive)
10,HADHB (UniProt P55084),-0.326 (inactive)
11,GTPBP6 (UniProt O43824),0.028 (inactive)
12,GOLPH3 (UniProt Q9H4A6),-0.023 (inactive)
13,GSTO1 (UniProt P78417),0.006 (inactive)
14,GYG1 (UniProt P46976),-0.29 (inactive)
15,ICMT (UniProt O60725),0.248 (inactive)
16,FANCD2 isoform 1 (UniProt Q9BXW9),-0.155 (inactive)
17,GMEB1 (UniProt Q9Y692),-0.021 (inactive)
18,GALNT2 (UniProt Q10471),-0.006 (inactive)
19,GCC2 (UniProt Q8IWJ2),0.105 (inactive)
20,HAX1 (UniProt O00165),-0.07 (inactive)
21,GGT7 (UniProt Q9UJ14),0.02 (inactive)
22,HDAC7 isoform 5 (UniProt Q8WUI4),-0.561 (active)
23,HSPA8 (UniProt E9PK54),0.015 (inactive)
24,HIST2H3A (UniProt Q71DI3),-0.012 (inactive)
